The results in this text go back to PubChem BioAssay (NCI).

Where “and” joins values, the source holds several entries; their conditions need not be identical. Equal entries are not always repeated. This is part of a sample that, as a whole, favours compounds with a hit. Of some 83,000 tested, about 20% had one in any assay.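 A percent growth of 40 corresponds to 60% growth inhibition; 0 means no net growth; -100 means all cells died. Active threshold: below 10.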 Calls of active or inactive are those of the source.

The test concerns HL-60(TB) leukemia. Description: NCI-60 one-dose screen, 48 h (100 = growth as untreated, 0 = no growth, -100 = all killed). As to conditions: 10 µM unless noted.
With `Fc1ccc(N/N=C/c2ccc(-n3cccn3)cc2)cc1`, the growth is 118% (inactive).

Consider `COc1ccc2c(c1)nnn1c3ncccc3c(N=O)c21`, for which the growth is -39.8% (active).

With `Nc1c(C(=O)Nc2cccc3ccccc23)sc2nc3c(cc12)COCC3`, the growth was -4.22% (active).

`CC[C@]12CN3CCc4c([nH]c5ccccc45)[C@@](C(=O)OC)(c4cc5c(cc4OC)N(C)[C@H]4[C@@](O)(C(=O)OC)[C@H](OC(C)=O)[C@]6(CC)C=CCN7CC[C@]54[C@@H]76)CC(C3)[C@H]1O2` (stereo not given in full): the growth is -1.28% (active).

Turning to `CC(C)NCCCNC1=C(Cl)C(=O)c2ccccc2C1=O`, the growth was 11.5% (inactive).

Consider `Cc1cc(C)cc(S(=O)(=O)n2ccc(-c3ccc4c(c3)CCC(C)(C)O4)n2)c1`, for which the growth is 99.8% (inactive).

In the case of `COC(=O)CNC(=O)C(=O)c1c(O)c(O)c(C(C)C)c2cc(C)c(-c3c(C)cc4c(C(C)C)c(O)c(O)c(C(=O)C(=O)NCC(=O)OC)c4c3O)c(O)c12`, the growth is 24.6% (inactive).

On to `O=C(CC12CC3CC(CC(C3)C1)C2)NCCOCCOCCNC(=O)c1cc2c(o1)C(=O)c1ccccc1C2=O`, for which the growth was -16% (active).

As to `Nc1cc(-c2nc3sccn3c2-c2ccnc(NCCCNS(=O)(=O)c3ccc(F)cc3)n2)ccc1F`, the growth is 63.6% (inactive).

In the case of `CC(=O)O[C@H]1CC[C@@]2(C)[C@@H](CC[C@@H]3[C@@H]2CC[C@]2(C)C=C(C=O)C[C@@H]32)C1`, the growth was -37.5% (active).

In the case of `O=C(CCCCCCSc1nc(-c2ccc(Cl)cc2)cc(-c2ccc(Cl)cc2)n1)NO`, the growth is 9.99% (active).

Take `CCOC(=O)C(N)Cc1cc(I)c(O)c(I)c1` (stereo not given): the growth is 99.9% (inactive) and 132% (inactive).

As for `O=Nc1c(O)ccc2ccccc12`, the growth is -26.3% (active) and 74% (inactive).

For `O=C(CNS(=O)(=O)Cc1ccccc1)NNc1ccccc1`, the growth was 18% (inactive).

In the case of `N#CCSc1nnc2n(Cc3ccccc3)c(=O)c3c4c(sc3n12)CCCC4`, the growth was 81.7% (inactive).

Turning to `COc1cc(/C=N/NC(=O)c2ccccc2Nc2cccc(C(F)(F)F)c2)ccc1O`, the growth is 26.9% (inactive).

In the case of `O=S(=O)(O)C1(O)CCCCC1`, the growth is 87.6% (inactive).

`O=C(/C=C/c1cn(-c2ccccc2)nc1-c1ccc([N+](=O)[O-])cc1)c1ccc(Cl)cc1`: the growth is 69.1% (inactive).

On to `O=C(N/N=C/c1ccccc1O)C(O)(c1ccccc1)c1ccccc1`, for which the growth was 35% (inactive).

Turning to `COc1cc(/C=C/C(=O)c2cccc(Nc3nc(Nc4ccccc4)nc(Nc4ccccc4)n3)c2)cc(OC)c1OC`, the growth is 9.01% (active).

Take `CN1CCN(Cc2ccc(NC(=O)c3cncc(C#Cc4cnc(N)c5ccccc45)c3)cc2C(F)(F)F)CC1`: the growth was -46.3% (active).

For the compound `Cn1cccc1/C=C1/SC(=S)N(CCc2ccc(O)cc2)C1=O`, the growth is 1.22% (active).

On to `CC1=CC[C@@H]2C(C)(C)[C@@H](O)CC[C@@]2(C)[C@@H]1COc1ccc2ccc(=O)oc2c1`, for which the growth is 76.7% (inactive).

Consider `CC[Si](CC)(CC)OC1[C@@H](O[Si](CC)(CC)CC)[C@@H](CNC(=O)NC)O[C@H]1n1cnc2c(NC(=O)Nc3ccccc3)ncnc21` (stereo not given in full), for which the growth is -39.6% (active).

As to `CCCCCCCCCCCCCCCCOP(=O)([O-])OCC[N+](C)(C)C`, the growth is -29.6% (active).

`N#Cc1cnc(NCCc2ccncc2)nc1-n1cnc2ccccc21`: the growth is 37.7% (inactive).

As for `CC(C)N=c1cc2n(-c3ccc(Cl)cc3)c3ccccc3nc-2cc1Nc1ccc(Cl)cc1`, the growth was -6.14% (active) and -2.06% (active) and -36.3% (active).

Consider `C=CCc1cc(C(C)=O)cc(OC)c1O`, for which the growth is 71.1% (inactive).

For the compound `O=C(CN1C(=O)NC2NC(=O)NC21)N/N=C/c1ccccc1[N+](=O)[O-]` (stereo not given), the growth is 99.2% (inactive).

With `O=C(CCC(C(=O)c1ccccc1)c1ccccc1)c1ccccc1` (stereo not given), the growth was 28.1% (inactive).

Regarding `Cc1ccc(C2C3CC4CCCCC4N3[C@@]3(C(=O)Nc4cc(Cl)ccc43)C2C(=O)c2nc3ccccc3[nH]2)cc1` (stereo not given in full), the growth was 1.4% (active).

As for `CN1CCN(Cn2nc(-c3cc(F)c(Cl)cc3Cl)n(/N=C/c3ccc(N(C)C)cc3)c2=S)CC1`, the growth is 83.1% (inactive).

On to `CCOc1ccc(/C=N\N2CCCCCC2)cc1OCC`, for which the growth is 92.7% (inactive).

As to `CC12CCCCC1C(C(N)=O)C(=O)O2` (stereo not given), the growth was 102% (inactive).

With `Cc1cc(N(CCCNc2ccnc3cc(Cl)ccc23)Cc2ccc3c(c2)OCO3)nc(N2CCOCC2)n1`, the growth was -69.7% (active).

As for `CC(=O)NC(Cc1ccccc1)C(=O)Oc1ccc2ccccc2c1` (stereo not given), the growth was 110% (inactive) and 83.4% (inactive).

`CCCCCOc1ccc(/C=N/Nc2cc(C)nc3ccc(Br)cc23)cc1`: the growth was -2.49% (active).

`S=c1[nH]cccc1-c1nnc2n1Nc1nc3ccc(Cl)cc3cc1CS2`: the growth was 104% (inactive).

Consider `O=C(NCc1ccc(Cl)cc1Cl)C1CCC(=O)N1c1cccs1` (stereo not given), for which the growth was 99% (inactive).

In the case of `CCOc1ccc(S(=O)(=O)c2ccc(C)cc2)c2c1no[n+]2[O-]`, the growth is 85.7% (inactive).
